Source: PubChem BioAssay
The source made the active and inactive calls.

Tests used:
[1] = compound effects on lung adenocarcinoma cell viability – A549, calcein-AM fluorescence, 48 h, basal, profiling panel (AID 1162); conditions: higher = more signal
[2] = compound effects on differentiated 3T3-L1 adipocyte viability – cell-based, 3T3-L1 adipocytes, calcein-AM fluorescence, 48 h, basal, profiling panel (AID 1163); conditions: 3T3-L1 adipocytes viability, higher = more signal
[3] = compound effects on hepatocellular carcinoma cell viability – HepG2, calcein-AM fluorescence, 48 h, basal, profiling panel (AID 1164); conditions: higher = more signal
[4] = compound effects on multiple myeloma cell viability – MM1S, calcein-AM fluorescence, 48 h, basal, profiling panel (AID 1165); conditions: higher = more signal
[5] = calcein-AM signal in unstimulated myeloma cells – cell-based, calcein-AM fluorescence, 48 h, PK04 Diversity Set, profiling panel (AID 1166); conditions: RPMI8226 myeloma viability, higher = more signal;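 further: cells grown under basal conditions without added stimulus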
[6] = JC-1 mitochondrial signal, unstimulated HepG2 cells – cell-based, JC-1 fluorescence, 24 h, 100 nL compound, profiling panel (AID 1167); conditions: HepG2 mitochondrial potential, higher = more signal
[7] = JC-1 mitochondrial signal, unstimulated adipocytes – cell-based, JC-1 fluorescence, 3T3-L1 adipocytes, 24 h, 100 nL compound, profiling panel (AID 1168); conditions: JC-1 mitochondrial fluorescence, higher = more signal, called active from +8 up or from −8 down
[8] = JC-1 mitochondrial signal, unstimulated myeloma cells – cell-based, JC-1 fluorescence, RPMI8226, 24 h, 100 nL compound, profiling panel (AID 1169); conditions: JC-1 mitochondrial potential fluorescence, higher = more signal
[9] = JC-1 mitochondrial signal, unstimulated MM1S myeloma – cell-based, JC-1 fluorescence, 24 h, 100 nL compound, profiling panel (AID 1170); conditions: MM1S mitochondrial potential, higher = more signal
[10] = resazurin metabolic signal in A549 cells – cell-based, resazurin fluorescence, 24 h, PK04 Diversity Set, profiling panel (AID 1171); conditions: A549 viability, higher = more signal, called active from +8 up or from −8 down
Further: test concentration not given here.

Structure (SMILES)	z-score [1]	z-score [2]	z-score [3]	z-score [4]	z-score [5]	z-score [6]	z-score [7]	z-score [8]	z-score [9]	z-score [10]
CN(C)CCCCNC(=O)[C@H]1C[C@H]2C(=O)NCC(=O)N2[C@H]1c1ccc(O)cc1	-0.685	0.364	-0.239	0.34	-0.0681	-0.253	-0.324 (inactive)	0.347	-0.371	1.05 (inactive)
COCCOC(=O)N1C(=O)[C@@]2(c3cc(C#CCC(C(=O)OC)C(=O)OC)ccc31)[C@H](C(=O)Nc1nc3ccccc3s1)[C@H]1C(=O)O[C@H](c3ccccc3)[C@H](c3ccccc3)N1[C@@H]2c1ccc(OCCO)cc1	0.4	0.502	0.593	-0.733	0.427	-3.27	1.05 (inactive)	-0.708	0.327	1.42 (inactive)
C=CCNC(=O)[C@@H]1[C@H]2C(=O)O[C@H](c3ccccc3)[C@H](c3ccccc3)N2[C@H](c2ccc(OCCO)cc2)[C@@]12C(=O)Nc1ccc(C#CC3(O)CCCCCC3)cc12	-0.134	1.84	-1.39	-1.29	-2.43	-1.16	-0.848 (inactive)	-0.862	-0.962	0.355 (inactive)
CC1CC/C=C\[C@H]2OC34C=CCN(Cc5ccccc5)C(=O)[C@H]3N(CCCCCCO)C(=O)[C@@H]4C2C(=O)O1 (stereo not given in full)	1.3	0.221	0.881	1.41	0.0497	0.0727	-0.0479 (inactive)	0.62	1.34	0.919 (inactive)
Cc1ccc(S[C@]2(C(=O)NCCCN(C)C)CC(=O)N(Cc3ccccc3C(F)(F)F)[C@@H]2c2ccc(CO)cc2I)cc1	0.476	0.449	-0.297	-2.72	-1.87	-0.817	-0.395 (inactive)	-0.302	-1.35	0.537 (inactive)
COc1ccc(C(O)C2C=CC3C(=O)NC(=O)C3N2Nc2ccc(Cl)cc2Cl)c2ccccc12 (stereo not given)	-1.88	0.0133	-2.36	-3.8	-3.99	-3.88	0.564 (inactive)	-1.1	0.533	-1.29 (inactive)
Cc1ccccc1C(O)C1C=CC2C(=O)N(c3ccccc3)C(=O)C2N1Nc1ccccc1 (stereo not given)	-0.0545	-1.17	1.8	0.928	-0.645	-0.978	-0.703 (inactive)	-0.318	-0.638	0.0292 (inactive)
CN(C)C(=O)[C@@]1(Cc2ccccc2CN=[N+]=[N-])COC(c2ccc(OCCCO)cc2)=N1	-0.113	0.442	0.0407	-3.51	-2.76	1.21	1.1 (inactive)	-1.08	-1.65	0.0714 (inactive)
CN1C(=O)[C@@H]2[C@@H](CC(COc3ccccc3)=C3[C@@H](CCc4ccccc4)OB(O)C[C@@H]32)C1=O	0.231	-0.477	-1.14	-2.31	-0.802	-1.62	-0.0562 (inactive)	0.122	-0.904	-0.453 (inactive)
O=C1C2C=CC(C(O)c3cccs3)N(Nc3ccc([N+](=O)[O-])cc3)C2C(=O)N1c1ccccc1 (stereo not given)	-0.792	-1.01	1.43	-0.752	-0.85	-0.841	-0.728 (inactive)	0.569	-1.46	0.644 (inactive)
CCCC[C@H]1C[C@@H]1[C@@H]1N(C(C)=O)[C@H](c2cccc(OC)c2)CC12CC2	-1.54	-0.134	-0.793	-0.762	-0.778	-1.07	0.546 (inactive)	-0.172	-0.643	2.94 (inactive)
CCOC(=O)C[C@H]1[C@H](OC(=O)c2ccccc2-c2ccccc2)[C@@H](NC(=O)c2ccc3ccccc3c2)c2cc(OCCCO)ccc2N1C(=O)Cc1ccc(OC)cc1	0.0867	0.152	0.278	0.306	-0.543	-0.175	0.367 (inactive)	-0.49	0.0571	-0.439 (inactive)
C=CCC(OC(C)=O)[C@@H]1[C@@H](N(Cc2cc3ccccc3o2)C(=O)Cc2ccc(OC)cc2)c2cc(OCCCO)ccc2N1C(=O)c1ccc2ccccc2n1 (stereo not given in full)	0.542	1.46	1.26	0.307	-1.63	2.31	-0.106 (inactive)	-0.617	0.576	-0.719 (inactive)
COc1ccc([Si](C)(C)[C@@H]2[C@@H](CC(=O)N3Cc4ccccc4C[C@H]3CO)O[C@]3(C(=O)N(Cc4cccc(N5CCOC5=O)c4)c4ccccc43)[C@H]2C)cc1	-1.43	1.69	-0.443	-2.51	-3.32	-0.0282	0.192 (inactive)	-1.16	-1.01	-2.45 (inactive)
O=C1O[C@H](c2ccccc2)[C@H](c2ccccc2)N2[C@H]1[C@@H](C(=O)N1CCN(c3ncccn3)CC1)[C@]1(C(=O)Nc3ccc(C#CCCO)cc31)[C@H]2c1ccc(O)cc1	0.356	0.255	0.775	-0.0982	-0.26	-0.19	-0.501 (inactive)	-0.443	-0.0233	1.59 (inactive)
CC(C)N1C(=O)C[C@@](C(=O)NCCN2CCOCC2)(c2ccc([N+](=O)[O-])cc2)[C@H]1c1ccc(CO)cc1	-0.827	-0.641	-0.235	-0.617	0.0859	0.0432	-0.279 (inactive)	-0.95	-0.672	1.05 (inactive)
COCCOC(=O)N1C(=O)[C@@]2(c3cc(C#Cc4ccc(OC)cc4)ccc31)[C@H](c1ccc(OCCO)cc1)N1[C@H](c3ccccc3)[C@H](c3ccccc3)OC(=O)[C@H]1[C@@H]2C(=O)NC[C@H](O)c1ccccc1	0.0843	-0.129	-0.294	-0.291	-1.48	-0.305	1.67 (inactive)	-0.68	-1.52	-0.377 (inactive)
Cc1ccc(S[C@]2(C(=O)NC3CC3)CC(=O)N(C(C)C)[C@@H]2c2ccc(CO)cc2I)cc1	1.22	1.07	-0.722	-2.31	-2.82	2.11	-0.578 (inactive)	-0.114	-2.21	0.954 (inactive)
[N-]=[N+]=Nc1ccccc1[C@@H]1OC(c2ccc(OCCCO)cc2)=N[C@]1(CCS(=O)(=O)c1ccccc1)C(=O)NCC(O)CO (stereo not given in full)	-0.149	-0.375	0.578	-0.662	0.274	-0.148	-0.199 (inactive)	-0.0226	-0.763	0.575 (inactive)
O=C(NCCN1CCOCC1)[C@@H]1c2ccccc2C(=O)N(Cc2ccccc2C(F)(F)F)[C@H]1c1ccc(CO)cc1	1.9	0.783	0.893	0.561	-0.588	2.59	-0.0687 (inactive)	-0.335	-0.109	1.94 (inactive)
C=C(CCCC)C(=O)CC[C@H](OC(=O)c1ccccc1-c1ccccc1C(=O)O)c1ccc(OCCO)cc1	-0.107	0.251	-0.549	-3.19	-3.37	0.236	-0.245 (inactive)	-0.346	0.258	0.52 (inactive)
COC(=O)[C@@]1(Cc2ccccc2)[C@H]2c3cc(C(=O)N(C)C)n(Cc4ccc(C(F)(F)F)nc4)c3C[C@H]2CN1C(=O)c1ccccc1	-1.28	0.286	-0.628	-0.214	-0.559	1.71	-1.09 (inactive)	-0.727	-0.79	0.22 (inactive)
CCCN1C(=O)[C@]2(CCC(=O)OC(C)(C)C)N=C(c3ccc(OCCCO)cc3)O[C@@H]2c2ccccc21	-1.19	0.92	-1.49	-3.41	-4.37	1.01	2.01 (inactive)	-1.32	-1.54	-0.965 (inactive)
COCCCNC(=O)[C@@]1(Sc2ccc(C)cc2)CC(=O)N(Cc2ccccc2C(F)(F)F)[C@@H]1c1ccc(CO)cc1I	-0.172	0.224	0.245	-3.18	-2.36	-0.33	-0.101 (inactive)	-0.339	-1.33	-0.731 (inactive)
COc1ccc(C#Cc2ccc3c(c2)[C@]2(C(=O)N3)[C@H](C(=O)O)[C@H]3C(=O)O[C@H](c4ccccc4)[C@H](c4ccccc4)N3[C@@H]2c2ccccc2OCCO)cc1	-1.23	1.19	-2.52	-3.32	-4.18	-3.99	2.1 (inactive)	-0.823	-1.3	-0.435 (inactive)
O=C(NC1CC1)[C@@H]1c2ccccc2C(=O)N(Cc2ccc(OC(F)(F)F)cc2)[C@H]1c1ccc(CO)cc1	1.1	0.707	-0.591	0.0839	-0.0348	2.35	0.379 (inactive)	-0.261	0.825	1.03 (inactive)
CCOC(=O)C[C@H]1[C@H](OC(=O)Cc2ccc3c(c2)OCO3)[C@@H](NC(=O)Cc2ccc(OC)cc2)c2cc(OCCCO)ccc2N1C(=O)Cc1ccc(OC)cc1	2.07	1.17	1.57	0.405	-0.658	1.34	0.376 (inactive)	0.229	-0.88	-0.379 (inactive)
COC(=O)[C@@]1(Cc2ccc(OC)cc2)[C@H]2c3cc(C(=O)N4CCCC4)n(Cc4ccc(Cl)c(C(F)(F)F)c4)c3C[C@H]2CN1C(=O)c1ccccc1	-0.305	0.134	0.931	-0.963	-0.741	2.07	0.15 (inactive)	-0.671	-1.63	-0.134 (inactive)
